Screens from PubChem BioAssay.
Sampled rows, rich in hits. Any-hit rate of the full collection: about 11%.
BAZ2B block: BAZ2B (human) inhibition | Q9UIF8 | AlphaScreen BAZ2B-H3K14Ac peptide displacement | Potency, µM (series often up to 114 µM), hits mostly inhibitors | 4.4% of 360,000 active; further: nearly all actives have a fitted effect of over 60% in size
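Complex of BAZ2B and biotin-H3K14Ac (50 nM apiece) forms over 30 min at RT, then faces library compounds up to 110 uM for another 30 min; AlphaScreen beads added, 20 min dark incubation, luminescence read.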
JMJD2A Tudor inh: inhibitors of human JMJD2A Tudor domain | Potency, µM (doses to about 114 µM), usual class: inhibitors | AlphaScreen JMJD2A-Tudor / H3K4me3 peptide binding | 4.4% of 390,000 active | O75164; further: nearly all actives have a fitted effect of over 50% in size
G9a inh: blocks human histone lysine methyltransferase G9a. G9a H3K9 monomethylation, AlphaScreen, 2 h. Potency, µM (series often up to 102 µM), most hits filed as inhibitors. 8.8% of 350,000 active. AID 504332; further: nearly all actives have a fitted effect of over 75% in size
Target sequence (Q96KQ7 913-1193 limits assumed): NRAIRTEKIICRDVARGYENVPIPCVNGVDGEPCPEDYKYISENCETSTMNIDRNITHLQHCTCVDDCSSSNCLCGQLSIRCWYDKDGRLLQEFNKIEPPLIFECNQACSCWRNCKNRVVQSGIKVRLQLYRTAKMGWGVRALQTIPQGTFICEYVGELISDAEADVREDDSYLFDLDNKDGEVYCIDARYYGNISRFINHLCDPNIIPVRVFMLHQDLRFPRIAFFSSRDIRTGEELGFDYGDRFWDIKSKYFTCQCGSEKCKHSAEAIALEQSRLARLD
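Using a bead-based AlphaScreen, monomethylated H3K9 product from 2 h room-temperature reactions (G9a 20 nM, peptide 500 nM, SAM 20 uM) was detected with 0.5 ug/mL rabbit anti-H3K9me1 antibody.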
L3MBTL1 inh: inhibitors of human L3MBTL1; AlphaScreen L3MBTL1–H3K9me1 peptide binding; Potency, µM (doses to about 57.1 µM), most hits filed as inhibitors; 0.66% of 230,000 active; Q9Y468; further: nearly all actives have a fitted effect of over 60% in size
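First, the protein-peptide complex forms for 30 min at room temperature (L3MBTL1 50 nM, biotinylated H3K9me1 peptide 75 nM). Next, compounds are pin-transferred and incubated 30 min. Finally, AlphaScreen beads are added and read after 30 min.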
HP1b binding inh: HP1-beta chromodomain-methylated histone interaction inhibition. P83916. AlphaScreen HP1-beta / biotin-H3K9me3 peptide binding. Potency, µM (highest dose often 114 µM), hits mostly inhibitors. 0.56% of 390,000 active. AID 540317; further: nearly all actives have a fitted effect of over 70% in size
Target sequence (P83916 whole entry, looked up): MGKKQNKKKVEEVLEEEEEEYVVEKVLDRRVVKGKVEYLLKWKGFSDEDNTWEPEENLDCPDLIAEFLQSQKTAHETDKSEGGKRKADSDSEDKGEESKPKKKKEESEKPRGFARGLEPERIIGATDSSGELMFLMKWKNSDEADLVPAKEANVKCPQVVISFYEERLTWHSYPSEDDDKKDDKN
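Compound inhibition of the preformed complex between 50 nM HP1-beta and 50 nM biotinylated H3K9me3 peptide was read by AlphaScreen. Buffer was PBS pH 7.4 with 0.01% Tween-20. Incubations ran 30 min at room temperature, with 10 ug/mL donor/acceptor beads.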
A number is an active result; - = inactive; ? = inconclusive; . = no result shown; ! = not active in a repeat; [ ] = another dose, or the depositor's remark. The call rests on the fitted dose curve; in most records, active means well fitted inhibition curve with a large enough effect; inconclusive means small, poorly fitted or top-dose-only effect; inactive means no such curve, though single readings can be large or run the other way.

SMILES	BAZ2B block	JMJD2A Tudor inh	G9a inh	L3MBTL1 inh	HP1b binding inh
CC(C)N1C(=O)S/C(=C/c2ccc(Sc3nc4ccccc4[nH]3)o2)C1=O	-	-	70.8µM	-	-
N#Cc1nc(-c2ccc(OCc3ccc(Cl)cc3)cc2)oc1N1CCCCCC1	.	-	.	.	-
CSc1nc(SCCO)c2sc3nc(-c4ccco4)c4c(c3c2n1)CC(C)(C)OC4	32µM	?	?	-	-
COc1cccc(C2Nc3c(F)cc(Br)cc3C3C=CCC32)c1OC (stereo not given)	-	-	-	-	-
CCn1c(C)c(C)c2cc(C(=O)N3CCCC3)ccc21	-	-	-	.	-
CN(C)Cc1nc(-c2cn(C)c3ccccc23)no1	.	.	-	.	.
Cc1ccc(C)n1-c1nnc(N2CCCC(C(=O)NCc3ccc(F)cc3)C2)s1 (stereo not given)	-	-	-	.	-
CN1C(=O)C2(SCC(=O)N2c2ccc(F)cc2)c2ccccc21 (stereo not given)	?	-	?	.	-
CCOc1cc(C2c3c(-c4cc(C)ccc4O)n[nH]c3C(=O)N2CCCOC(C)C)ccc1O (stereo not given)	?	?	-	.	-
Cc1ccc(S(=O)(=O)Nc2c(C(=O)O)[nH]c3ccccc23)cc1C	?	-	16µM	.	-
O=C1NN(c2cccc(Br)c2)C(=O)/C1=C/c1ccc(-c2cc([N+](=O)[O-])ccc2O)o1	2.2µM	?	-	.	?
CC1CCCCC1NCC(=O)Nc1ccccc1-c1ccccc1 (stereo not given)	?	-[11.4 µM]	6.3µM	-	-
O=C(O/N=C\c1ccc(N2CCCCC2)c([N+](=O)[O-])c1)c1c(F)cccc1F	?	?	14µM	?	?
Cc1[nH]c2ccccc2c1/C=N/Nc1nc(Nc2ccc(F)cc2)nc(N2CCOCC2)n1	50.1µM	-[11.4 µM]	?	?	-
Cc1ccc(NC(=O)CCn2c(=O)c3cccn3c3ccccc32)c(Cl)c1	-	-	-	.	-
Cc1ccccc1C(=O)OCc1cc(=O)n2nc(C3CC3)sc2n1	-	-	-	.	-
COc1ccccc1Nc1nc(N)nc(CN2CCOCC2)n1	56.2µM	-	?	-	-
COc1cccc(N=Nc2c(=O)[nH]n3c(=O)cc(C)[nH]c23)c1	50µM	?	?	.	-
O=C(O)[C@H]1CCCN1	.	.	-	.	.
CCN(CC)c1ccc(NC(=O)COC(=O)/C=C/c2nc3ccccc3s2)cc1	-	?	6.31µM	-	-
CCOC(=O)c1c[nH]n(-c2ccc(C)cc2)c1=O	-	-	50.1µM	-	-
Cc1ccc(-n2nc(-c3ccco3)cc2C(=O)O)c(C)c1	45µM	56µM	18µM	7.9µM	-
CN1C(=O)c2c(sc3c2CCCC3)NC1c1ccccc1O (stereo not given)	-	.	?	-[11.4 µM]	.
CCOC(=O)c1ccc(NC(=O)C(CC)Sc2nncn3c2cc2oc(C)cc23)cc1 (stereo not given)	?	-	?	.	-
COc1cc(C(=S)N2CCOCC2)cc(OC)c1OC(=O)c1ccccc1[N+](=O)[O-]	-	-	?	-	-
SMILES	BAZ2B block	JMJD2A Tudor inh	G9a inh	L3MBTL1 inh	HP1b binding inh
O=C(Cc1ccc(F)cc1)Nc1nnc(-c2ccc(F)cc2)o1	?	-	-	.	-
COc1cccc(C(=O)NCCS(=O)(=O)N2CCC(C)CC2)c1	-	-	35.5µM	-	-
CCc1nnc(N/N=C/c2ccc(N3CCC(C)CC3)c([N+](=O)[O-])c2)n1N	?	?	50µM	-	-
CC1=C(C(=O)Nc2ccc(C)cc2C)C(c2ccc[nH]2)n2ncnc2N1 (stereo not given)	-	-	-	.	-
CCOC(=O)C1=C(COC(=O)Cc2ccc(Cl)cc2)NC(=O)NC1C (stereo not given)	-	-	-	-	-
CCC1CCCCN1C(=O)CSc1nc2c(cnn2-c2ccc(C)cc2)c(=O)[nH]1 (stereo not given)	-	-	56.2µM	-	-
CN(C)c1ncc2nc(CCc3ccccc3)c(=O)n(CCc3ccccc3)c2n1	.	.	-[0.501 µM]	.	.
CC(=O)Nc1ccc(Nc2ncnc3c2c(-c2ccccc2)cn3-c2ccc(C)c(Cl)c2)cc1	-	-	-	.	-
Cc1n[nH]c(=O)c2c(NC(=O)CSc3nnnn3-c3ccccc3)oc(C)c12	-	?	44.7µM	-	-
CN(C(=O)c1cccc(S(=O)(=O)N2CCOCC2)c1)c1c(N)n(Cc2ccccc2)c(=O)[nH]c1=O	-	-	-[12.7 µM]	-	-
C/C(CC(=O)Nc1ccccc1C(F)(F)F)=N\NC(=O)c1cnccn1	.	-	.	.	-
CCN1CCN(c2ccc(NC(=O)c3ccc(Br)o3)cc2)CC1	-	-	-	.	-
CC(C)(C)c1ccc(O)c(N=Cc2cc(Br)ccc2O)c1	-	3.98µM	1.78µM	-	?
O=C(NNC(=S)Nc1ccc(F)cc1)c1cccc([N+](=O)[O-])c1	-	-	45µM	-	-
CCc1ccccc1S(=O)(=O)Cc1ccc(C(=O)NC(C)C)o1	.	-	.	.	-
O=C(NC(C(=O)N/N=C/c1cc([N+](=O)[O-])ccc1O)c1n[nH]c(=O)c2ccccc12)c1ccccc1 (stereo not given)	31.6µM	44.7µM	?	.	-
Cn1c(=S)c2[nH]c(SCC3CCCO3)nc2n(C)c1=O (stereo not given)	.	4.47µM	.	.	?
CC(C)(C)C1CCC(=NNC(=S)NCc2ccccc2)CC1 (stereo not given)	?	?	8.91µM	-	-
Cc1ccc(N(Cc2cccs2)C(=O)c2ccco2)cc1	-	-	-	.	-
C/C(=N\NC(=O)c1ccc(Br)o1)c1cc2c(cc1NC(=O)CCC(=O)O)OCO2	?	-	3.2µM	.	-
COc1cccc(NC(=O)CSc2nnc3[nH]c(=O)cc(-c4ccccc4)n23)c1	-	-	?	.	-
COC(=O)N1C(=O)[C@](Cc2ccccc2)(c2ccccc2)N1C(=O)OC	-	-	40µM	-	-
CCOC(=O)C1CCN(S(=O)(=O)Cc2ccc(Cl)cc2)CC1	-	-	-	-	-
Cc1ccc(NC(=O)NCCOCCn2c(=O)oc3ccccc32)c(C)c1	-	-	-	.	-
COc1ccc(NC(=O)Nc2ccc3c(c2)CCC3)cc1	-	-	?	.	-
COc1ccc(N=Nc2cc(C)c(O)c(CN3CCCCC3)c2)cc1	13µM	22µM	11µM	?	28µM
